Cycloheximide cs – Cycloheximide Counterscreen for Small Molecule Inhibitors of Shiga Toxin. cell reporter, cycloheximide protein synthesis inhibition counterscreen. max response, %. 12% of 300,000 active; in the data active = max response mostly above about 13%, no sharp cut-off; inactive = mostly below about 14%; also: read at 38.3 µM for the half of the compounds with a filed dose; 0% is about no effect
HCMV inh – qHTS Assay for inhibitors of the human cytomegalovirus (HCMV). HFF cells, HCMV-luciferase reporter, 72 h; hits give low values. activity change, negative = inhibition, % at 57.5 µM. 4.5% of 410,000 active; in the data active = activity change below about -60%; inconclusive = no clear call, values can overlap the other calls; inactive = above about -39%; also: % is scaled to controls: 0 for no effect and ±100 for the full control effect
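Two-dose cell screen: HFF monolayers treated with compounds and infected with luciferase-expressing HCMV at 1 PFU/cell, 72 h at 37C, then lysed for luciferase measurement.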
Shiga inhibitor – A qHTS for Small Molecule Inhibitors of Shiga Toxin; Vero cells, Shiga toxin protein synthesis inhibition reporter; inhibition, % at 38.7 µM; 9.2% of 290,000 active; in the data active = inhibition mostly above about 28%, no sharp cut-off; inactive = mostly below about 43%; also: 0% is about no effect
HCV inhibitor – qHTS Assay for Inhibitors of Hepatitis C Virus (HCV); AID 651820, 2012; Potency, µM (titrated, usually from 41.8 µM), for inactives: at the highest dose activity change, negative = inhibition, most hits filed as inhibitors; Huh7.5.1 HCVcc-Cre infection, luciferase reporter, 44 h; 3.4% of 340,000 active; also: potency is read from the fitted curve at half-maximal effect; % is scaled to controls: 0 for no effect and ±100 for the full control effect
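After 44 h co-culture of compound, cells and HCVcc-Cre (~0.5 moi), substrate is added for 15 min at room temperature and luciferase measured over 15 sec. Cells were seeded at 1,000/well and pre-cultured 4 h.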
Pf growth 96h – Primary qHTS for delayed death inhibitors of the malarial parasite plastid, 96 hour incubation. P. falciparum luciferase reporter growth, 96 h. Potency, µM (top dose mostly 28.7 µM), for the others: top-dose activity change, negative = inhibition, usual class: inhibitors. AID 504834, 2011. 6.9% of 320,000 active; also: potency is read from the fitted curve at half-maximal effect; % is scaled to controls: 0 for no effect and ±100 for the full control effect
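Compounds incubated with erythrocytes infected by luciferase-expressing P. falciparum (2% hematocrit, 0.05% parasitemia final) for 96 hours, 37 C in 5% CO2. Growth inhibition scored as decreased luciferase luminescence.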
Pf growth 48h – Primary qHTS for delayed death inhibitors of the malarial parasite plastid, 48 hour incubation | P. falciparum luciferase growth in erythrocytes, 48 h | Potency, µM (titrated, usually from 28.7 µM), inactives show top-dose activity change, negative = inhibition, most hits filed as inhibitors | 5.9% of 310,000 active | AID 504832, 2011; also: potency is read from the fitted curve at half-maximal effect; % is scaled to controls: 0 for no effect and ±100 for the full control effect
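Read-out is firefly luciferase luminescence from an integrated reporter in P. falciparum, so falling signal marks reduced parasite growth. Infected erythrocytes were at 2% hematocrit and 0.1% parasitemia (final) in Albumax-supplemented RPMI 1640.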
* = called active by the depositor; [ ] = another dose, or the depositor's remark. An excerpt weighted towards active compounds, which were near 21% of everything screened. Unless noted, calls follow the shape of the dose curve; as a rule, active = well fitted inhibition curve with a large enough effect; inconclusive = small, poorly fitted or top-dose-only effect, or another doubt; inactive = no such curve, though single readings can be large or run the other way.

Results for CCOC(=O)C(=CNc1nc(-c2ccc3ccccc3c2)cs1)C(=O)OCC ?
Cycloheximide cs: 26.8*; HCMV inh: 5.0; Shiga inhibitor: 38.0*; HCV inhibitor: inconclusive; Pf growth 96h: 74.3%; Pf growth 48h: 79.3%

How did COc1ccc(OC)c(C2NC(=O)NC(C)=C2C(=O)Nc2cc(C)cc(C)c2)c1 (configuration not stated) do in these assays?
HCMV inh: 53.2

What do the screens show for `Cc1cccc(-c2cc(NC=O)c3ncc(-c4cccc(C(=O)N(C)C)c4)n3c2)c1`?
HCMV inh: 56.8

How did CC(=O)c1sc(NC(=O)c2cnc(Cl)c(Cl)c2)nc1C do in these assays?
Cycloheximide cs: 14.2*; HCMV inh: 30.1; Shiga inhibitor: 84.0*; HCV inhibitor: -11.1%; Pf growth 96h: 119.8%; Pf growth 48h: 102.2%

How did CC(C)(C)OC(=O)NCCCC[C@H](NC(=O)c1nc[nH]c1C(=O)NCC(=O)OCc1ccccc1)C(=O)OC(C)(C)C do in these assays?
Cycloheximide cs: -2.4; HCMV inh: -89.4*; Shiga inhibitor: -2.9; HCV inhibitor: 1.6%; Pf growth 96h: 0.1%; Pf growth 48h: inconclusive

Results for O=C(O)c1cccc([N+](=O)[O-])c1C(=O)Nc1ccc2ccccc2c1 ?
Cycloheximide cs: 19.6*; HCMV inh: 81.6; Shiga inhibitor: 21.8; HCV inhibitor: -1.3%; Pf growth 96h: 7.8%; Pf growth 48h: 29.5%

Results for COc1ccccc1NC(=O)CC1Nc2ccccc2NC1=O (configuration not stated) ?
Cycloheximide cs: 3.9; HCMV inh: 71.5; Shiga inhibitor: 18.6; HCV inhibitor: 10µM*; Pf growth 48h: 3.7µM*

What do the screens show for `O=C(NCc1ccccc1)NC1(C(=O)Nc2ccc3c(c2)OCCO3)CCCCC1`?
Cycloheximide cs: 30.1*; HCMV inh: inconclusive; Shiga inhibitor: 70.8*; HCV inhibitor: -27.2%; Pf growth 96h: inconclusive; Pf growth 48h: 7.2%

What do the screens show for `COc1ccc(CCNC(=O)CCCCC(=O)NCCc2ccc(OC)cc2)cc1`?
Cycloheximide cs: -2.7; HCMV inh: -16.9; HCV inhibitor: 8.4%; Pf growth 96h: 19.6%; Pf growth 48h: -19.0%

Results for CC(=O)c1c(C(C)=O)c(C)n(-c2nc(-c3ccc(C)c(C)c3)c(C)s2)c1C ?
Cycloheximide cs: 1.5; HCMV inh: inconclusive; Shiga inhibitor: 6.5; HCV inhibitor: inconclusive; Pf growth 96h: -17.9%; Pf growth 48h: 11.7µM*

What do the screens show for `CCOc1cc(Cl)c(NC(C)=O)cc1OCC`?
Cycloheximide cs: -3.0; HCMV inh: -63.1*; Shiga inhibitor: 6.8; HCV inhibitor: inconclusive; Pf growth 96h: 13.5%; Pf growth 48h: -0.9%

What do the screens show for `NNC(=O)c1sc2nc(N3CCOCC3)c3c(c2c1N)CCCC3`?
Cycloheximide cs: 7.7; HCMV inh: -26.7; Shiga inhibitor: 17.3; HCV inhibitor: inconclusive; Pf growth 96h: inconclusive; Pf growth 48h: inconclusive

What do the screens show for `CC1CCc2c(sc(NC(=O)C3CCCO3)c2C#N)C1` (configuration not stated)?
Cycloheximide cs: 37.3*; HCMV inh: -31.1; Shiga inhibitor: 106.6*; HCV inhibitor: inconclusive; Pf growth 96h: 53.8%; Pf growth 48h: 142.1%

Results for O=C(O)/C=C/c1ccc2ccccc2n1 ?
Cycloheximide cs: 0.9; HCMV inh: -39.8; Shiga inhibitor: 4.8; HCV inhibitor: 21.8%; Pf growth 96h: -26.7%; Pf growth 48h: -3.5%

Results for COc1ccc2sc3ccccc3c(=O)c2c1 ?
Cycloheximide cs: 43.9*; HCMV inh: 80.3; Shiga inhibitor: 80.5*; HCV inhibitor: inconclusive; Pf growth 96h: 200.6%; Pf growth 48h: 149.6%

What do the screens show for `CC(C)C[C@H](NC(=O)[C@H](CCCCN)NC(=O)CNC(=O)[C@H](CC(C)C)NC(=O)[C@@H](N)C(C)C)C(=O)N[C@@H](CO)C(=O)N[C@@H](CCC(N)=O)C(=O)N[C@@H](CCC(=O)O)C(=O)N[C@@H](CC(C)C)C(=O)N[C@@H](Cc1cnc[nH]1)C(=O)N[C@@H](CCCCN)C(=O)N[C@@H](CC(C)C)C(=O)N[C@@H](CCC(N)=O)C(=O)N[C@H](C(=O)N[C@@H](Cc1ccc(O)cc1)C(=O)N1CCC[C@H]1C(=O)N[C@@H](CCCNC(=N)N)C(=O)N[C@H](C(=O)N[C@@H](CC(N)=O)C(=O)N[C@H](C(=O)NCC(=O)N[C@@H](CO)C(=O)NCC(=O)N[C@H](C(=O)N1CCC[C@H]1C(N)=O)[C@@H](C)O)[C@@H](C)O)[C@@H](C)O)[C@@H](C)O`?
Cycloheximide cs: -6.9; Shiga inhibitor: 7.5

Results for Cc1cccc(N(C)c2nc3ccc(C)cc3n3cnnc23)c1 ?
HCMV inh: -1.8

How did COc1ccc(C2CC(c3ccc(C)o3)=NN2C(C)=O)cc1 (configuration not stated) do in these assays?
Cycloheximide cs: 20.8*; HCMV inh: -1.9; Shiga inhibitor: 96.6*; HCV inhibitor: -9.0%; Pf growth 96h: inconclusive; Pf growth 48h: 48.4%

How did CCOc1cc(NC(=O)c2ccco2)c(OCC)cc1NC(=O)Cc1ccc(OC)c(OC)c1 do in these assays?
Cycloheximide cs: -6.1; HCMV inh: -19.6; Shiga inhibitor: -5.0; HCV inhibitor: inconclusive; Pf growth 96h: -1.9%; Pf growth 48h: inconclusive

What do the screens show for `CC(=O)NCc1c(I)c(NC(C)=O)c(I)c(C(=O)O)c1I`?
Pf growth 96h: -16.2%; Pf growth 48h: 6.2%

Results for COc1ccc(-c2nnc(SCC(=O)Oc3c(C)cccc3C)o2)cc1OC ?
HCMV inh: 21.4

What do the screens show for `CC(=O)N(C)C(c1ccc(N(C)C)cc1)c1nnnn1-c1c(C)cccc1C` (configuration not stated)?
Cycloheximide cs: 0.9; HCMV inh: inconclusive; Shiga inhibitor: -2.0; HCV inhibitor: 10.5%; Pf growth 96h: 5.22µM*; Pf growth 48h: 5.22µM*

What do the screens show for `COc1ccc(S(=O)(=O)N(C)C[C@H]2OCc3cnnn3CCCC(=O)N([C@H](C)CO)C[C@@H]2C)cc1`?
HCMV inh: 5.0

What do the screens show for `NC(=O)c1ccc(NC(=O)Nc2ccc3c(c2)OCO3)cc1`?
Cycloheximide cs: 33.9*; HCMV inh: 59.9; Shiga inhibitor: 46.6*; HCV inhibitor: 4.2%; Pf growth 96h: 25.6%; Pf growth 48h: 53.4%

High-throughput results from PubChem.
